Measured values from PubChem BioAssay (NCATS).
Inconclusive results are not listed. The source made the active and inactive calls. The call rests on the fitted dose curve; in most records, active means well fitted curve in the direction sought with a large enough effect; inconclusive means small, poorly fitted or top-dose-only effect, or another doubt; inactive means no such curve, though single readings can be large; an effect the other way counts as inactive or inconclusive.

What was measured:
[1] = target: Calcium and integrin-binding protein 1 (Homo sapiens) (UniProt Q99828); experiment: Primary qHTS for Identification of Calcium Integrin Binding Protein 1 (CIB1) Competitor (AID 1508620);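 further: GST tagged CIB1 binding a fluorescein labelled alphaIIb integrin peptide tracer; top concentration of the series differs between compounds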
Outline: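 Fluorescence polarization competition: GST-tagged CIB1 (1 uM final) preincubated with compound 15 min at room temperature, then FITC-labelled alphaIIb peptide (100 nM final) added. After 15 min at room temperature, polarization read at Ex 480/Em 540.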

[2] = Primary qHTS for inhibitors of nuclear receptor binding SET domain protein 2 (NSD2) in an isogenic RCH-ACV NSD2 p.E1099K mutant (9B) (AID 1645876); further: nearly all actives have a fitted effect of over 70% in size
[3] = Primary qHTS for inhibitors of nuclear receptor binding SET domain protein 2 (NSD2) in an RCH-ACV wild type WT cells (2C) (AID 1645877); further: nearly all actives have a fitted effect of over 70% in size
On the % scale 0 is the no-effect control and ±100 the full control effect.

Sequence of Calcium and integrin-binding protein 1 (Homo sapiens) (Q99828 whole entry, looked up): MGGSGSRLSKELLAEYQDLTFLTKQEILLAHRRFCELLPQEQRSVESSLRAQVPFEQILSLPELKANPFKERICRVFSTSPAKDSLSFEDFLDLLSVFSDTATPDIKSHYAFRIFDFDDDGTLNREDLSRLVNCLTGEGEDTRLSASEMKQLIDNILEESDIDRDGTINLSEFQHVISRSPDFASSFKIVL

CCc1cccc2c3c([nH]c12)[C@@](CC)(CC(=O)O)OCC3
inactive: Potency [1] | Potency [2] | Potency [3]

O=C(/C=C/c1ccc(O)cc1)O[C@H]1[C@H](OC2CCCCC2O)O[C@H](CO)[C@@H](O)[C@@H]1O (stereo partly drawn)
inactive: Potency [1] | Potency [2] | Potency [3]

C=C1CCC[C@]2(C)CC[C@@](O)(C(=C)C(=O)O)C[C@@H]12
inactive: Potency [1] | Potency [2] | Potency [3]

O=C(/C=C/c1ccc(O)cc1)O[C@@H]1C[C@@](O)(C(=O)O)C[C@@H](O)[C@@H]1O
inactive: Potency [1] | Potency [2] | Potency [3]

COc1cccc(C)c1C(=O)O[C@@H]1C[C@H](O[C@H]2[C@H](O)C[C@H](O[C@@H]3CCC[C@H]4[C@H]3C=C[C@@H]3CCCC/C=C/[C@H]5C=C(C(=O)O)[C@@H](C)C[C@@]56OC(=O)C(=C6O)OC(=O)[C@@]34C)O[C@@H]2C)O[C@H](C)[C@H]1O
inactive: Potency [1] | activity change, negative = viability loss [2] -5.35% [at 9.23 µM] | activity change, negative = cell killing [3] -1.86% [at 9.23 µM]

CC1OC(OC2C(OC3C(O[C@H]4CC[C@@]5(C)C(CC[C@]6(C)C5CC=C5C7CC(C)(C)CC(O)[C@]7(C)CC[C@]56C)C4(C)C)OC(C(=O)O)C(O)C3O)OCC(O)C2O)C(O)C(O)C1O (stereo partly drawn)
inactive: Potency [1] | outcome [2] inactive [at 9.23 µM] | activity change, negative = cell killing [3] 4.8% [at 9.23 µM]

CC(C)/C=C1/NC(=O)C(C(C)C)n2c1nc1c(O)cccc1c2=O (stereo not drawn)
inactive: Potency [1] | Potency [2] | Potency [3]

COc1ccc(/C=C/C(N)=O)cc1OC
inactive: Potency [1] | Potency [2] | Potency [3]

C=C1CC23CC(=O)C4C(CO)(CO)CCCC4(C)C2CCC1C3 (stereo not drawn)
inactive: Potency [1] | Potency [2] | Potency [3]

CC1=CC23[C@H](C=C(C(=O)O)[C@@H]2COC(=O)[C@]3(O)CO)[C@@H]1C (stereo partly drawn)
inactive: Potency [1] | Potency [2] | Potency [3]

O=C(O)CCc1cccc(O)c1O[C@@H]1O[C@H](CO)[C@@H](O)[C@H](O)[C@H]1O
inactive: Potency [1] | Potency [2] | Potency [3]

O=C(OC1C=C(CO)C2C(OC3OC(CO)C(O)C(O)C3O)OC=CC12O)c1ccc(O)cc1 (stereo not drawn)
inactive: Potency [1] | Potency [2] | Potency [3]

C[C@@H]1O[C@@H](O[C@H]2[C@H](O)[C@@H](O)[C@H](OC(=O)[C@]34CCC(C)(C)C[C@H]3C3=CCC5[C@@]6(C)CC[C@H](O[C@@H]7O[C@H](C(=O)O)[C@@H](O)[C@H](O)[C@H]7O)C(C)(C)C6CC[C@@]5(C)[C@]3(C)CC4)O[C@@H]2CO)[C@H](O)[C@H](O)[C@H]1O (stereo partly drawn)
inactive: Potency [1] | activity change, negative = viability loss [2] -5.91% [at 9.23 µM] | activity change, negative = cell killing [3] -1.6% [at 9.23 µM]

CC1CCC2(C)CCC3(C)C(=CCC4C5(C)CCC(O)C(C)(C(=O)O)C5CCC43C)C2C1C (stereo not drawn)
inactive: Potency [1] | Potency [2] | Potency [3]

COc1cc(C[C@@]2(O)CO[C@@H](c3ccc(O[C@@H]4O[C@H](CO)[C@@H](O)[C@H](O)[C@H]4O)c(OC)c3)[C@H]2CO)ccc1O
inactive: Potency [1] | Potency [2] | Potency [3]

COC1OC(O)C2(CCC3(O2)C(C)CC2OC(=O)C4(C)CCCC3(C)C24)C1O (stereo not drawn)
inactive: Potency [1] | Potency [2] | Potency [3]

C=C1C(O)CC2C(C(=O)O)=COC(OC3OC(CO)C(O)C(O)C3OC(=O)/C=C\c3ccc(O)cc3)C12 (stereo not drawn)
inactive: Potency [1] | Potency [2] | Potency [3]

Fc1cccc(CN(C2=NCCN2)c2c(Cl)cccc2Cl)c1
inactive: Potency [1] | Potency [2] | Potency [3]

COC(=O)C(CC1(O)c2ccccc2N2C(=O)C(CC(C)C)NC21)n1cnc2ccccc2c1=O (stereo not drawn)
inactive: Potency [1] | Potency [2] | Potency [3]

O=C(/C=C/c1ccc(O)c(O)c1)O[C@H]1[C@H](OC2CCCCC2O)O[C@H](CO)[C@@H](O)[C@@H]1O (stereo partly drawn)
inactive: Potency [1] | Potency [2] | Potency [3]

COC(=O)C1=COC(O[C@@H]2O[C@H](COC(=O)/C=C/c3ccc(O)cc3)[C@@H](O)[C@H](O)[C@H]2O)C2C(CO)=CCC12 (stereo partly drawn)
inactive: Potency [1] | Potency [2] | Potency [3]

COC(O)(CC(C)C)C1Oc2cc(C)[nH]c(=O)c2O1 (stereo not drawn)
inactive: Potency [1] | Potency [2] | Potency [3]

CCC(C)/C=C(C)/C=C/C1=CC2=C(Cl)C(=O)C(C)(OC(C)=O)C(=O)C2=CN1C(CCC(=O)O)C(=O)O (stereo not drawn)
inactive: Potency [1] | Potency [2] | Potency [3]

CC1(C)CC[C@]2(C(=O)O[C@@H]3O[C@H](CO)[C@@H](O)[C@H](O)[C@H]3O)CC[C@]3(C)C(=CCC4[C@@]5(C)C[C@H](O)[C@H](O[C@@H]6O[C@H](C(=O)O)[C@@H](O)[C@H](O)[C@H]6O)[C@@](C)(CO)C5CC[C@]43C)C2C1 (stereo partly drawn)
inactive: activity change, negative = inhibition [1] 0.901% [at 12.4 µM] | activity change, negative = viability loss [2] -12.9% [at 9.23 µM] | activity change, negative = cell killing [3] -7.01% [at 9.23 µM]

CC(=O)OCC1OC(O[C@H]2CC[C@]34C[C@]35CC(O)[C@]3(C)[C@@H]([C@H](C)CC/C=C(\C)C(=O)O)C(O)C[C@@]3(C)C5CC[C@H]4C2(C)C)C(O)C(O)C1OC1OCC(O)C(O)C1O (stereo partly drawn)
inactive: Potency [1] | activity change, negative = viability loss [2] -5.86% [at 9.23 µM] | activity change, negative = cell killing [3] -13.7% [at 9.23 µM]

COC(=O)c1ccc(OC)cc1O[C@@H]1O[C@H](CO[C@@H]2OC[C@@H](O)[C@H](O)[C@H]2O)[C@@H](O)[C@H](O)[C@H]1O
inactive: Potency [1] | Potency [2] | Potency [3]
